Screening results: PubChem, Buhrlage Lab, Dana-Farber Cancer Institute and Novartis Institutes for BioMedical Research (Cambridge, Mass)
Rows were chosen to be rich in hits. Some 9.6% of all compounds tested hit in one or more screens of this group.
USP17 block = inhibitors of human USP17 deubiquitinase; Ubiquitin carboxyl-terminal hydrolase 17-like protein 5 (Homo sapiens), A8MUK1; 47,000 tested, 6.5% active; purified USP17, Ub-rhodamine cleavage fluorescence, 3 h; inhibition, % at 50 µM
USP30 block = inhibitors of human USP30 deubiquitinase; AID 1645860, 2021; inhibition, % at 25 µM; 47,000 tested, 5.3% active; purified USP30, Ub-rhodamine cleavage fluorescence
Target sequence (Q70CQ3 whole entry, looked up): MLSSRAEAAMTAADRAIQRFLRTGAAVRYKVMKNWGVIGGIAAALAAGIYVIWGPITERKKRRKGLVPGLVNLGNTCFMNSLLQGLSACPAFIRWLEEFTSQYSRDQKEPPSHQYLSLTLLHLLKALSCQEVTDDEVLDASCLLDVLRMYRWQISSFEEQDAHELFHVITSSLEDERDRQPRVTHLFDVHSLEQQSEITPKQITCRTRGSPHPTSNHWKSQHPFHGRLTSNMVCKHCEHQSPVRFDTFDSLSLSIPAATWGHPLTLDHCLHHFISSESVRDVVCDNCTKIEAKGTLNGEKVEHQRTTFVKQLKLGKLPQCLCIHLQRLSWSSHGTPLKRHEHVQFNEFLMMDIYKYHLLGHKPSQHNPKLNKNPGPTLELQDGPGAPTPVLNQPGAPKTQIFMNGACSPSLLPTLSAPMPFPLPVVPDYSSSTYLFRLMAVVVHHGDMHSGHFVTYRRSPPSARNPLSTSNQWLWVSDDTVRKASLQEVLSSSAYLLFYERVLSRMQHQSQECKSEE
The depositor's hits bear a star; i = inactive; . = no result given. No stated cut-off is given here; in the data, active means inhibition above about 30%; inactive means the rest.

SMILES	USP17 block	USP30 block
CC(=O)N1CCc2cc(S(=O)(=O)NC(C(=O)Nc3nc4ccc(C)cc4s3)C(C)C)ccc21 (stereo not drawn)	6.5	1.9
CNC(=O)NC(=O)COC(=O)c1c2c(nc3ccccc13)/C(=C/c1ccc(OC)cc1)CC2	-168.7	i
Cc1cnn(CC2CCCCN2C(=O)CCc2c(C)nn(C)c2C)c1 (stereo not drawn)	2.3	2.2
O=S(=O)(Nc1cc(S(=O)(=O)N2CCCCC2)ccc1O)c1ccc2c(c1)OCCCO2	34.4*	0.0
Cc1ccc(S(=O)(=O)c2c(C(=O)N3CCCCC3)cnc3ccc(Cl)cc23)cc1	18.0	19.1
Cn1c(=O)[nH]c2c(C(=O)N3CCc4ccccc4C3)snc2c1=O	3.4	7.4
O=C(Nc1nc(-c2ccccc2)c(-c2ccccc2)s1)C1CCCO1 (stereo not drawn)	8.7	12.6
COc1ccc(NC(=O)CSc2nc3ccccc3c3nc(C)nn23)cc1	16.6	13.8
Cc1ccc(CNC(=O)c2cc([N+](=O)[O-])ccc2N2CCOCC2)cc1	-7.2	3.9
COc1cccc(OC)c1C(=O)Nc1cccc(-c2ccc(N3CCCC3)nn2)c1	36.2*	5.2
O=C(CCc1nnc2ccc(N3CCCC3)nn12)NCc1cccnc1	19.0	23.0
Cc1ccc(-c2nnc3ccc(SCC(=O)N4CCCc5ccccc54)nn23)cc1	-4.3	30.4*
O=C(c1nc(-c2ccccc2)nc2c1OCO2)N1CCOCC1	0.0	8.0
Cc1cccc(-n2nnc3c(=O)n(CC(=O)Nc4ccc5c(c4)OCCO5)cnc32)c1	0.3	-9.3
Cc1cc(C)c(O)c(-c2cc(C(=O)Nc3ccccc3Cl)[nH]n2)c1	68.3*	46.1*
CCC(=O)N1CCc2cc(CNS(=O)(=O)c3ccc(F)cc3)ccc21	9.9	6.4
Cc1ccccc1C(C)NC(=O)c1cccc2ncccc12 (stereo not drawn)	-25.5	-78.6
C[C@@]12C[C@H](c3ccccc3)N(C(=O)CCC(=O)O)[C@@H]1CCC[C@@H](O)[C@H]2O	-2.8	-45.3
Cc1ccc(S(=O)(=O)NCc2cnc(C3CCCCO3)nc2)cc1 (stereo not drawn)	2.8	16.9
COc1ccc(CCn2c(-c3ccccc3)cn3c4c(=O)n(C)c(=O)n(C)c4nc23)cc1OC	9.9	38.6*
CC1(C(=O)NCc2ccccc2)Cn2c(cc3ccccc32)C(=O)N1Cc1ccccc1 (stereo not drawn)	50.2*	-0.2
Brc1ccc(CN2CCN(C3CC4CCC3C4)CC2)cc1 (stereo not drawn)	-0.4	-0.1
O=C(NCc1ccco1)N1CCCC1c1nc(-c2ccccc2)n[nH]1 (stereo not drawn)	0.0	-9.8
Cc1cc(=O)n(CC(=O)Nc2cccc(F)c2)c(N2CCCC2)n1	-6.9	-6.7
Cc1ccc(S(=O)(=O)N2CCC(c3nc4ccccc4s3)CC2)cc1	-8.2	0.2
SMILES	USP17 block	USP30 block
CCc1ccc(-n2ccc(=O)c(-c3nc(-c4ccncc4)no3)n2)cc1	38.8*	.
COc1ccc(CNC(=O)c2cc(S(=O)(=O)N3CCc4ccccc43)ccc2OC)cc1OC	0.0	13.5
Cn1nc(C(=O)N2CCOCC2)c2c1CN(CC1CCCCC1)CC2	-8.0	-0.1
O=C(c1ccccn1)N1CCCC2(C1)Nc1cccnc1NC2=NCc1ccccc1 (stereo not drawn)	-27.3	-116.5
Cc1cccc(OCC(=O)NCc2cc(-c3ccccc3F)on2)c1	41.6*	42.2*
COC(=O)c1ccccc1NC(=O)Cn1c(=O)n(CCCC(=O)NCc2ccco2)c(=O)c2ccccc21	75.7*	79.8*
CC(C)=CCCC(C)(O)[C@H]1CC[C@]2(C)[C@@H]1CC[C@@H]1[C@@]3(C)CC[C@H](O)C(C)(C)[C@@H]3CC[C@]12C (stereo partly drawn)	0.5	-16.4
CN1CCc2c(sc3nc(SCC(=O)Nc4nccs4)nc(N)c23)C1	38.5*	.
Cc1cc(C(F)(F)F)n(-c2ccc(NC(=O)Nc3cccc(C(F)(F)F)c3)cc2)n1	39.0*	-5.2
N#Cc1cccc(NC(=O)N2CCC(CCOc3ccccc3)CC2)c1	24.1	32.9*
COc1ccnc(N2CCC(C3CCCCCN3C(=O)C3CCOCC3)CC2)n1 (stereo not drawn)	-1.1	0.0
CCCN1CNc2c(c(=O)[nH]c(=O)n2-c2ccc(F)cc2)C1	-1.3	15.5
O=C(NCCCN1CCC(N2CCCCC2)CC1)C1CCCN(S(=O)(=O)N2CCCCC2)C1 (stereo not drawn)	-12.8	-77.6
COc1ccc(CNC(=O)CSc2nnc(Cn3cnc4ccccc43)n2-c2ccccc2Cl)cc1OC	3.9	-8.7
CCOC(=O)c1[nH]c2c(c1Cc1ccccc1)C(=O)CC(C)(C)C2	42.4*	0.0
CN(Cc1cc2ccccc2[nH]c1=O)C(=O)c1ccc(Cl)cc1	-1.8	3.2
Cc1nc(N2CCCC2)ncc1-c1cc(=O)[nH]c(N2CCc3ccccc3C2)n1	77.8*	-27.9
Cc1cccc(CSc2nc(C)nc3c2oc2ccccc23)c1	3.3	11.3
CCN1CCN(c2ncc(-c3cc(=O)[nH]c(N4c5ccccc5CC4C)n3)c(C)n2)CC1 (stereo not drawn)	-8.0	-14.7
Cc1ccccc1CS(=O)(=O)c1cn(CC(=O)N2CCCCC2)c2ccccc12	-0.1	-10.1
